PLK1 PBD block: blocks phosphopeptide binding to human PLK1 polo-box domain; P53350; Plk1 PBD binding of FITC phosphopeptide, fluorescence polarization; Potency, µM, inactives show max response, negative = inhibition, usual class: inhibitors; 2.8% of 360,000 active; further: series mostly up to about 57 µM; on the % scale 0 is the no-effect control and ±100 the full control effect; nearly all actives have a fitted effect of over 65% in size
JMJD2A Tudor inh: blocks the human JMJD2A Tudor domain | 4.4% of 390,000 active | O75164 | AlphaScreen JMJD2A-Tudor / H3K4me3 peptide binding | Potency, µM (highest dose often 114 µM), inactives show at the highest dose activity change, negative = inhibition, actives largely listed as inhibitors; further: on the % scale 0 is the no-effect control and ±100 the full control effect; nearly all actives have a fitted effect of over 50% in size
Target sequence (O75164 whole entry, looked up, the tested form may be a part): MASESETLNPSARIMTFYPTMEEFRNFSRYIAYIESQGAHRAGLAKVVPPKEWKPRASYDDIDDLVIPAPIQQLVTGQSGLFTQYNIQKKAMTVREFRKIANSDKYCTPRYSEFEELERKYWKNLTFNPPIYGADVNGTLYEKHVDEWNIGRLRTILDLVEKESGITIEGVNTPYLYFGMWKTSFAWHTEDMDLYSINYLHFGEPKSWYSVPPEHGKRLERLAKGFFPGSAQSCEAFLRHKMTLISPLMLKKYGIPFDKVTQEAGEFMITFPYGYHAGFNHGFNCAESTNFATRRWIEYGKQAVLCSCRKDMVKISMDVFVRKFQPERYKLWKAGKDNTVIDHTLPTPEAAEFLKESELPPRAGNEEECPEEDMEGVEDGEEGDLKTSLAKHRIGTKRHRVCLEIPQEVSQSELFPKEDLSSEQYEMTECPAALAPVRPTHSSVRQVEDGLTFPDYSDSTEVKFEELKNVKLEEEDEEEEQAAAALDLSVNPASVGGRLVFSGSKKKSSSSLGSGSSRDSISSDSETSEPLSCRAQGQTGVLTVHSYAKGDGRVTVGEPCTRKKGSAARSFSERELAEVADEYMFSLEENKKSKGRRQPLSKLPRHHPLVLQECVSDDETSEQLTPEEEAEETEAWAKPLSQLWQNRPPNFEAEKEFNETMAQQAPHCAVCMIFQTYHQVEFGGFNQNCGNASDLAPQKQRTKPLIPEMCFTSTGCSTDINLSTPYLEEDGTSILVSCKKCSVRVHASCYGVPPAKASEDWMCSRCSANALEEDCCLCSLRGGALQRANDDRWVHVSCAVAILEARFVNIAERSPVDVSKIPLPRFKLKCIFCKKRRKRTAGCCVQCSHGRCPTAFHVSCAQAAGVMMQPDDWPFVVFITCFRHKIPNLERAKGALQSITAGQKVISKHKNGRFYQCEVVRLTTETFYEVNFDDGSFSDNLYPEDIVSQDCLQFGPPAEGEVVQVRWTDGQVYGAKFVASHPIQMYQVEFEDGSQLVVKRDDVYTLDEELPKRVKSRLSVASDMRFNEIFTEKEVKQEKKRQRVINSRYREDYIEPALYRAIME
BAZ2B block: blocks human BAZ2B. AlphaScreen BAZ2B-H3K14Ac peptide displacement. Potency, µM (series often up to 114 µM), inactives show at the top dose activity change, negative = inhibition, usual class: inhibitors. Q9UIF8. 4.4% of 360,000 active; further: on the % scale 0 is the no-effect control and ±100 the full control effect; nearly all actives have a fitted effect of over 60% in size
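AlphaScreen displacement: compounds (up to 110uM) incubated 30 min at room temperature with a preformed 50 nM BAZ2B/50 nM biotinylated H3K14Ac peptide complex in PBS pH 7.4 with Tween-20. Donor and acceptor beads at 10 ug/mL final added, 20 min light-protected before reading.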
G9a inh: inhibitors of human histone lysine methyltransferase G9a | Q96KQ7 | G9a H3K9 monomethylation, AlphaScreen, 2 h | Potency, µM (doses to about 102 µM), for inactives: at the top dose activity, negative = inhibition, hits mostly inhibitors | 8.8% of 350,000 active | AID 504332; further: on the % scale 0 is the no-effect control and ±100 the full control effect; nearly all actives have a fitted effect of over 75% in size
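Methyltransferase reactions run at room temperature for 2 h (20 nM enzyme, 500 nM biotin-H3K9 peptide, 20 uM SAM) after a 15 min compound preincubation; product detected by AlphaScreen beads and anti-H3K9me1 antibody.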
VDR inh: vitamin D3 receptor (human) inhibition | 0.93% of 400,000 active | VDR-SRC2-3 peptide fluorescence polarization, 2 h | Potency, µM, for the others: max response, negative = inhibition, usual class: inhibitors | P11473; further: on the % scale 0 is the no-effect control and ±100 the full control effect
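VDR–SRC2-3 interaction, FP format. Cmpds 23 nl via pintool, brief spin, 2 h ambient incubation.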
HP1b chromo inh: HP1-beta chromodomain-methylated histone interaction inhibition | Potency, µM (doses to about 114 µM), for the others: at the highest dose activity change, negative = inhibition, most hits filed as inhibitors | AlphaScreen HP1-beta / biotin-H3K9me3 peptide binding | 0.56% of 390,000 active | P83916 | AID 540317; further: nearly all actives have a fitted effect of over 70% in size
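AlphaScreen: HP1-beta (50 nM) preformed 30 min with biotin-H3(1-18)K9me3 peptide (50 nM) in PBS pH 7.4, 0.01% Tween-20. Compound added for 30 min at RT, then streptavidin donor/nickel chelate acceptor beads (10 ug/mL) for 30 min.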
* = called active by the depositor; ! = not confirmed by another sample; [ ] = dose if it differs, or a comment. An excerpt weighted towards active compounds, which were near 11% of everything screened. The call rests on the fitted dose curve; in most records, active means well fitted curve in the direction sought with a large enough effect; inconclusive means small, poorly fitted or top-dose-only effect, or another doubt; inactive means no such curve, though single readings can be large; an effect the other way counts as inactive or inconclusive. Potency means the concentration at half of the fitted maximal effect.

Results for CC1(OC(=O)c2ccc(Cl)nc2)C(=O)C=C2C=C(c3ccc(C#N)cc3)OC=C2C1=O (stereo not drawn) ?
VDR inh: 89µM*!

Results for CCc1ccc(CN2CCCC(C(=O)N3CCCCC3)C2)cc1 (stereo not drawn) ?
PLK1 PBD block: -11%; JMJD2A Tudor inh: 45µM*; BAZ2B block: 79µM*; G9a inh: 8.9µM*; VDR inh: -7%; HP1b chromo inh: -32%

What do the screens show for `CCCSC1=NC2(CCN(C(=O)NC3CCCCC3)CC2)N=C1c1ccc(Cl)cc1`?
JMJD2A Tudor inh: -20%; BAZ2B block: 7%[57.1 µM]; G9a inh: -6%[59 µM]; VDR inh: 0%; HP1b chromo inh: 17%

Results for O=C(Cn1cc(C(F)(F)F)cc(Cl)c1=O)Nc1cc(S(=O)(=O)N2CCOCC2)ccc1Cl ?
PLK1 PBD block: -7%; JMJD2A Tudor inh: -28%; BAZ2B block: 9%; G9a inh: -11%; VDR inh: -25%; HP1b chromo inh: 28%

How did CC1CCN(c2c([N+](=O)[O-])nn(-c3ccc4c(c3)OCCO4)[n+]2[O-])CC1 do in these assays?
PLK1 PBD block: -9%; JMJD2A Tudor inh: inconclusive; BAZ2B block: 22µM*; G9a inh: 35µM*; VDR inh: 1%; HP1b chromo inh: inconclusive

What do the screens show for `Cc1ccc(CNC(=O)Nc2ccccc2)n1C`?
PLK1 PBD block: -8%; JMJD2A Tudor inh: -32%; BAZ2B block: inconclusive; G9a inh: 1%[2.33 µM]; VDR inh: 6%; HP1b chromo inh: 14%

What do the screens show for `Cc1ccc(NS(=O)(=O)c2ccc3c(c2)CCN(C(=O)C(F)(F)F)C3)cc1C`?
JMJD2A Tudor inh: -14%

What do the screens show for `CC(=O)Nc1c2c(nn1-c1ccc(C)cc1C)CSC2`?
PLK1 PBD block: -4%; JMJD2A Tudor inh: -18%; BAZ2B block: 11%; G9a inh: -34%[59 µM]; VDR inh: -29%; HP1b chromo inh: 33%

How did COC(=O)c1ccccc1NC1=C/C(=N\S(=O)(=O)c2ccc(C(=O)O)cc2)c2ccccc2C1=O do in these assays?
PLK1 PBD block: inconclusive; JMJD2A Tudor inh: 20µM*; BAZ2B block: 8.9µM*; G9a inh: 8.9µM*; VDR inh: 25µM*; HP1b chromo inh: 16µM*

What do the screens show for `N#Cc1cccc(NC(=O)N2CCC3(CC2)CCN(C(=O)c2cccc(F)c2)CC3)c1`?
G9a inh: 2%[12.7 µM]; VDR inh: 14%

What do the screens show for `Cc1ccc(NC(=O)Cn2c(=O)n(Cc3ccc4c(c3)OCO4)c(=O)c3ccc(C(=O)NC4CCCCC4)cc32)c(C)c1`?
JMJD2A Tudor inh: -8%; G9a inh: 7%[59 µM]; VDR inh: -13%; HP1b chromo inh: 27%

What do the screens show for `O=C(CCC1N=C2c3ccccc3N=C(SCc3ccc(F)cc3)N2C1=O)N1CCN(c2ccccc2)CC1` (stereo not drawn)?
JMJD2A Tudor inh: -32%; BAZ2B block: -27%; G9a inh: inconclusive; VDR inh: -8%; HP1b chromo inh: 15%

What do the screens show for `C=C(CCC12O[C@H](C(=O)O)[C@@](O)(C(=O)O)[C@](C(=O)O)(O1)[C@H](OC(=O)/C=C/[C@@H](C)C[C@@H](C)CC)[C@H]2O)[C@@H](OC(C)=O)[C@H](C)Cc1ccccc1`?
G9a inh: 33%[59 µM]; VDR inh: inconclusive

Results for CCN1C(=O)C(C(=O)c2ccccc2)SC1=S (stereo not drawn) ?
PLK1 PBD block: inconclusive; JMJD2A Tudor inh: 56µM*; BAZ2B block: 56µM*; G9a inh: 22µM*; VDR inh: -27%; HP1b chromo inh: -37%

How did CCOC(=O)CSc1nc2cc(C(=O)N3CCC(C(N)=O)CC3)ccc2c(=O)n1-c1ccccc1 do in these assays?
PLK1 PBD block: -1%; JMJD2A Tudor inh: -11%; BAZ2B block: -7%; G9a inh: -32%[12.7 µM]; VDR inh: -3%; HP1b chromo inh: 22%

How did O=C(CCCN1C(=O)/C(=C/c2ccccc2)SC1=S)NCCCn1ccnc1 do in these assays?
PLK1 PBD block: -9%; JMJD2A Tudor inh: inconclusive; BAZ2B block: 45µM*; G9a inh: -23%; VDR inh: -19%; HP1b chromo inh: -9%

Results for Cc1ccc(/C=N/n2c(-c3cccnc3)n[nH]c2=S)o1 ?
PLK1 PBD block: 6%; JMJD2A Tudor inh: 5µM*; BAZ2B block: inconclusive; G9a inh: 28µM*; VDR inh: -14%; HP1b chromo inh: 40%

Results for COc1ccc(NC(C)C(=O)Nc2ccc(C#N)cc2)cc1Cl (stereo not drawn) ?
PLK1 PBD block: -7%; JMJD2A Tudor inh: inconclusive; BAZ2B block: inconclusive; G9a inh: -2%[59 µM]; VDR inh: 18%; HP1b chromo inh: 3%

How did O=C(c1cc(-c2ccc(Cl)c(Cl)c2)on1)N1CCCCCC1 do in these assays?
PLK1 PBD block: 0%; JMJD2A Tudor inh: 16%; BAZ2B block: 15%; G9a inh: -13%; VDR inh: -20%; HP1b chromo inh: 18%

How did O=C1N=C(N2CCN(c3ccccc3)CC2)S/C1=C/c1ccco1 do in these assays?
PLK1 PBD block: -10%; JMJD2A Tudor inh: inconclusive; BAZ2B block: 45µM*; G9a inh: 50µM*; VDR inh: -15%; HP1b chromo inh: 3%

How did COC(=O)c1ccc(NC(=O)CSc2nnc(-c3cccnc3)o2)cc1 do in these assays?
PLK1 PBD block: inconclusive; JMJD2A Tudor inh: -1%; BAZ2B block: 8%; G9a inh: inconclusive; VDR inh: inconclusive; HP1b chromo inh: 26%

Results for CCOC(=O)c1c(-c2ccc(C)cc2)csc1NC(=O)c1cc2ccccc2oc1=O ?
PLK1 PBD block: 6%; JMJD2A Tudor inh: -5%; BAZ2B block: 40µM*; G9a inh: 3%[0.501 µM]; VDR inh: -7%; HP1b chromo inh: 15%

How did COc1cccc2nc3cc(C)c(C)cc3nc12 do in these assays?
PLK1 PBD block: 17µM*; JMJD2A Tudor inh: -20%; BAZ2B block: 3%; G9a inh: -26%; VDR inh: 22µM*; HP1b chromo inh: 6%

Results for O=C(O)c1cnn(-c2nc(-c3ccc(Cl)c(Cl)c3)cs2)c1C(F)(F)F ?
PLK1 PBD block: 27µM*; JMJD2A Tudor inh: -21%; BAZ2B block: -23%; G9a inh: inconclusive; VDR inh: inconclusive; HP1b chromo inh: 29%

What do the screens show for `COc1cc(OC)cc(C(=O)Oc2c(Sc3ccccc3)c(C)nn2C(C)(C)C)c1`?
JMJD2A Tudor inh: 25%; BAZ2B block: -1%; G9a inh: 27%[59 µM]; VDR inh: 1%; HP1b chromo inh: 47%

How did O=C(NC1CC1)c1cccc(NC(=O)c2cnn(-c3ccccc3)n2)c1 do in these assays?
PLK1 PBD block: 7%; JMJD2A Tudor inh: -18%; VDR inh: 6%; HP1b chromo inh: 19%

Source: PubChem
